Sampled rows, rich in hits. Any-hit rate of the full collection: about 8%.
HT1080-NT tox = kills 2HG-producing HT-1080-NT fibrosarcoma cells. actives 1.6% (n = 360,000). Potency, µM (series often up to 46.1 µM), for the others: at the highest dose activity, negative = less viability, usual class: cytotoxic. HT-1080-NT fibrosarcoma viability, CellTiter-Glo ATP luminescence, 48 h;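 also: NT is the 2HG producing partner of a matched IDH1 knockdown line; 0% = DMSO-treated cells and -100% = media-only wells without cells; nearly all actives have a fitted effect of over 55% in size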
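Viability of the 2HG-overproducing fibrosarcoma line after 48 hours of compound exposure at 37 degrees C was determined by luminescence with CellTiter-Glo, and concentration-effect curves were then fitted and categorized.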
KB-V1 cytotox = kills drug-selected multidrug resistant KB-V1 cells. Potency, µM (top dose mostly 46.1 µM), usual class: cytotoxic. actives 3.4% (n = 400,000). KB-V1 MDR cells viability, CellTiter-Glo, 72 h; also: % is scaled to controls: 0 for no effect and ±100 for the full control effect; nearly all actives have a fitted effect of over 60% in size
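Compound-treated KB-V1 multidrug-resistant cells, 72 h, 37 degrees C; viability by CellTiter-Glo. Fitted qHTS curves give the values.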
HT1080 IDH1KD tx = HT-1080 IDH1 knockdown cell toxicity (counter line). Potency, µM (top dose mostly 46.1 µM), for the others: top-dose activity, negative = toxicity, most hits filed as cytotoxic. actives 2% (n = 360,000). AID 686971. HT-1080 IDH1 knockdown viability, ATP luminescence, 48 h;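 also: 0% = DMSO wells and -100% = cell-free medium wells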
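After a 2 h attachment period, IDH1KD HT-1080 cells took pin-transferred compound for 48 h at 37 °C; ATP-based luminescence after 10 min room-temperature reagent incubation reported viability.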
MCF10A rerep = inducers of DNA re-replication in MCF 10A breast cells; MCF 10A DNA re-replication, Hoechst nuclear intensity, 48 h; Potency, µM (doses to about 46.1 µM), for the others: at the highest dose activity, positive = re-replication, most hits filed as activators; actives 2.9% (n = 350,000); also: % of control where 0% means no effect; nearly all actives have a fitted effect of over 50% in size
KB-3-1 cytotox = KB-3-1 parental cell cytotoxicity. Potency, µM (titrated, usually from 46.1 µM), usual class: cytotoxic. KB-3-1 viability, CellTiter-Glo ATP luminescence, 72 h. actives 1.4% (n = 400,000); also: % is scaled to controls: 0 for no effect and ±100 for the full control effect; nearly all actives have a fitted effect of over 60% in size
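Cytotoxicity measured as CellTiter-Glo luminescence after 72 h at 37 C. Compound titrations were pinned onto drug-naive KB-3-1 parental adenocarcinoma cells grown in DMEM with 10% FBS, and normalized data fitted to concentration-response curves.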
SW480 rereplic = induces DNA re-replication in SW480 colon adenocarcinoma cells | SW480 DNA re-replication, Hoechst DNA content imaging, 48 h | Potency, µM (doses to about 46.1 µM), for inactives: at the top dose re-replication activation, actives largely listed as activators | actives 1.8% (n = 340,000) | AID 624297; also: % of control where 0% means no effect; nearly all actives have a fitted effect of over 55% in size
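Cells (250 per well) received 23 nL compound or DMSO by pin tool and were kept 48 hr at 37 C, 5% CO2. Nuclei were then stained with Hoechst for 40 min and scanned for DNA content.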
The depositor's hits bear a star; ! = repeats disagree; [ ] = remark or other dose. Calls follow the shape of the dose curve; as a rule, active = well fitted curve in the direction sought with a large enough effect; inconclusive = small, poorly fitted or top-dose-only effect, or another doubt; inactive = no such curve, though single readings can be large; an effect the other way counts as inactive or inconclusive. Potency is read from the fitted curve at half-maximal effect.

COc1ccc(/C=N/NC(=O)CCCOc2ccc(Cl)cc2Cl)cc1[N+](=O)[O-] was read as HT1080-NT tox 0%, KB-V1 cytotox 21µM*, HT1080 IDH1KD tx 12%, MCF10A rerep 2%, KB-3-1 cytotox inconclusive and SW480 rereplic -7%.
Screening Clc1ccc(Nc2ncn[nH]2)c(Cl)c1 returned HT1080-NT tox 6%, KB-V1 cytotox inactive, HT1080 IDH1KD tx 6%, MCF10A rerep 29%, KB-3-1 cytotox inactive and SW480 rereplic 0%.
COc1cccc(N=Nc2ccc(O)c3ncccc23)c1 was read as HT1080-NT tox inconclusive, KB-V1 cytotox inactive, HT1080 IDH1KD tx inconclusive, MCF10A rerep -5%, KB-3-1 cytotox 4.6µM* and SW480 rereplic 27%.
Screening CCC(=O)N1CCc2cc(S(=O)(=O)NC(Cc3ccccc3)C(=O)Nc3ccccc3C)ccc21 (stereo not given) returned KB-V1 cytotox inactive and KB-3-1 cytotox inactive.
`COC(=O)[C@]12CCCCC=C1N(CCc1ccc(OC)c(OC)c1)C(=O)[C@H](CC(=O)NCC13CC4CC(CC(C4)C1)C3)C2` gave HT1080-NT tox inconclusive, KB-V1 cytotox 18µM*, HT1080 IDH1KD tx inconclusive and KB-3-1 cytotox inconclusive.
For COc1ccc(S(=O)(=O)NCCc2sc(C)nc2C)cc1F the results were KB-V1 cytotox 16µM* and KB-3-1 cytotox inconclusive.
CCN(Cc1ccccc1)C(=O)Cn1cc(S(=O)(=O)Cc2cccc(Cl)c2)c2ccccc21 was read as KB-V1 cytotox inconclusive and KB-3-1 cytotox inactive.
Screening CCOC(=O)Nc1cccc(OCC(=O)Nc2ccc3c(c2)CCC3)c1 returned HT1080-NT tox 1%, KB-V1 cytotox inactive, HT1080 IDH1KD tx 0%, MCF10A rerep inconclusive, KB-3-1 cytotox inactive and SW480 rereplic -5%.
Screening Cc1ccc(S(=O)(=O)Nc2ccc(S(=O)(=O)NC(C)(C)C)cc2)cc1 returned HT1080-NT tox -6%, KB-V1 cytotox 18µM*, HT1080 IDH1KD tx 3%, MCF10A rerep 0%, KB-3-1 cytotox inconclusive and SW480 rereplic -2%.
For CCOC(=O)CSCC(=O)Nc1c(C(=O)C2CC2)oc2ccccc12 the results were HT1080-NT tox 11%, KB-V1 cytotox inactive, HT1080 IDH1KD tx 14%[9.24 µM], MCF10A rerep 8%, KB-3-1 cytotox inactive and SW480 rereplic 2%.
For O=C(N/N=C1\CCc2ccccc21)c1ccccc1O the results were HT1080-NT tox inconclusive, KB-V1 cytotox 21µM*, HT1080 IDH1KD tx inconclusive, MCF10A rerep -7%, KB-3-1 cytotox inactive and SW480 rereplic 2%.
For N#Cc1c[nH]n2c(NC3CCCCC3)c(-c3cccc(Cl)c3)nc12 the results were KB-V1 cytotox inconclusive and KB-3-1 cytotox inactive.
For CCC1=Nc2cc(C(=O)NC3CCCC3)ccc2Sc2ccc(Cl)cc21 the results were KB-V1 cytotox 2.9µM* and KB-3-1 cytotox 5.8µM*.
CCN(Cc1ccc(OC)c(COC)c1)CC1CCCN(CCc2cccc(OC)c2)C1 (stereo not given) was read as HT1080-NT tox -28%, KB-V1 cytotox inactive, HT1080 IDH1KD tx -28%, MCF10A rerep 15%, KB-3-1 cytotox inactive and SW480 rereplic 9%.
Screening CCNC(=S)Nc1cccc(S(=O)(=O)Nc2ccccc2OC)c1 returned HT1080-NT tox -12%, KB-V1 cytotox inactive, HT1080 IDH1KD tx -7%, MCF10A rerep 6%, KB-3-1 cytotox inactive and SW480 rereplic 4%.
`CC12CCC(=O)N1C(C(=O)N1CCN(c3ccc([N+](=O)[O-])cc3)CC1)CS2` (stereo not given) gave HT1080-NT tox 14%, KB-V1 cytotox 18µM*, HT1080 IDH1KD tx inconclusive, MCF10A rerep 1%, KB-3-1 cytotox inactive and SW480 rereplic 0%.
Screening CCOc1ccc(-c2[nH]ncc2-c2ccc(OC)c(OC)c2)c(O)c1 returned HT1080-NT tox 6.3µM*, KB-V1 cytotox 3.7µM*, HT1080 IDH1KD tx 2.2µM*, MCF10A rerep inconclusive, KB-3-1 cytotox inconclusive and SW480 rereplic 2.6µM*.
N#Cc1c(C(F)(F)F)cc(-c2cccc(Cl)c2)[nH]c1=O was read as HT1080-NT tox inconclusive, KB-V1 cytotox inactive, HT1080 IDH1KD tx inconclusive, MCF10A rerep 16µM*, KB-3-1 cytotox inactive and SW480 rereplic inconclusive.
`COc1ccc(N(CC(=O)Nc2ccccc2SC)S(C)(=O)=O)cc1OC` gave HT1080-NT tox 2%, KB-V1 cytotox inactive, HT1080 IDH1KD tx -1%, MCF10A rerep 1%, KB-3-1 cytotox inactive and SW480 rereplic -2%.
O=c1[nH]c(=S)c2n[nH]nc2[nH]1 was read as KB-V1 cytotox inconclusive and KB-3-1 cytotox inactive.
`CCN(Cc1ccc(OC)c(COC)c1)CC1CCCN(CCc2cccc(F)c2)C1` (stereo not given) gave HT1080-NT tox inconclusive, KB-V1 cytotox inconclusive, HT1080 IDH1KD tx -18%, MCF10A rerep 3.7µM*, KB-3-1 cytotox inactive and SW480 rereplic inconclusive.
O=C(C1CCCN(S(=O)(=O)c2cccc3nsnc23)C1)N1CCN(c2ccccc2)CC1 (stereo not given) was read as KB-V1 cytotox inactive and KB-3-1 cytotox inconclusive.
`CC[n+]1c(/C=C/C=C/N(C(C)=O)c2ccccc2)sc2ccccc21` gave HT1080-NT tox inconclusive, KB-V1 cytotox inconclusive, HT1080 IDH1KD tx inconclusive, MCF10A rerep -6%, KB-3-1 cytotox 16µM* and SW480 rereplic 0%.
Screening Fc1ccc(Nc2nc(NCc3ccco3)nc3nccnc23)cc1 returned KB-V1 cytotox inactive and KB-3-1 cytotox inactive.
O=C(Nc1nnc(CSCc2ccc(Cl)cc2)s1)c1cccc([N+](=O)[O-])c1 was read as HT1080-NT tox 3%, KB-V1 cytotox inactive, HT1080 IDH1KD tx 6%, MCF10A rerep 26%, KB-3-1 cytotox inactive and SW480 rereplic -1%.
